Laboratory results as given in PubChem BioAssay (NCATS).
Values joined by “and” are separate entries in the source; they are usually repeats but may differ in a detail not shown here. Equal entries are not always repeated. Results filed as inconclusive are left out. A number with no mark means an inactive call. Active and inactive are the calls of the source. Calls come from the whole dose curve; as a rule, active = well fitted inhibition curve with a large enough effect; inconclusive = small, poorly fitted or top-dose-only effect; inactive = flat fitted curve, though single readings scatter.

Experiment: P-glycoprotein substrates identified in KB-8-5-11 adenocarcinoma cell line, qHTS therapeutic library screen (AID 1346987); note: nearly all actives have a fitted effect of over 65% in size
Conditions: KB-8-5-11 (P-gp overexpressing) viability, CellTiter-Glo, 72 h; series mostly up to 44.5 µM; activity change, negative = cytotoxicity: at the top concentration
How it was run: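 Luminescence from CellTiter-Glo, read 5 min after addition, quantified survival of KB-8-5-11 (P-gp-overexpressing) cells exposed to compounds for 72 h. AC50 was derived from concentration-response curves.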
% is set by controls: 0 for no effect and ±100 for the full control effect; potency is the fitted concentration of half-maximal effect.

Structure (SMILES) | Potency | activity change, negative = cytotoxicity | outcome
Cc1c(C(=O)Nc2ccc(N3CCC(N4CCOCC4)CC3)c(C#N)c2)cnn1-c1ccc(Cl)cc1 | 0.82 µM (active) |  | 
C[C@H]1C[C@@H]2[C@H]([C@@H](O)C[C@@]3(C)[C@H]2CC[C@]3(O)C(=O)COC(=O)CCC(=O)O)[C@@]2(C)C=CC(=O)C=C12 |  | -2.88% | 
COc1cc(O)c2c(c1)/C=C/C[C@H](O)[C@H](O)C(=O)/C=C\C[C@H](C)OC2=O | 9.2 µM (active) and 8.2 µM (active) |  | 
CCCCCCCCC(=O)N[C@H](CN1CCCC1)[C@H](O)c1ccc2c(c1)OCCO2 | 16.4 µM (active) |  | 
C/C=C(\C)C(=O)OC1C=C(C)CC(OC(=O)c2ccc(O)cc2)C2C1(C)CCC2(O)C(C)C (configuration not stated) |  | -21.9% [at 17.3 µM] | 
CC(C)=CCC[C@](C)(O[C@@H]1O[C@H](CO[C@@H]2OC[C@@H](O)[C@H](O)[C@H]2O)[C@@H](O)[C@H](O)[C@H]1O)[C@H]1CC[C@]2(C)[C@@H]1[C@H](O)C[C@@H]1[C@@]3(C)CC[C@H](O[C@@H]4O[C@H](CO)[C@@H](O)[C@H](O)[C@H]4O)C(C)(C)[C@@H]3CC[C@]12C |  | 4.28% [at 17.3 µM] | 
CC(C)CCNC(=O)[C@H](CC(C)C)NC(=O)[C@H]1O[C@@H]1C(=O)O |  | 2.03% | 
Cc1c(N)nc(C(CC(N)=O)NCC(N)C(N)=O)nc1C(=O)NC(C(=O)NC(C)C(O)C(C)C(=O)NC(C(=O)NCCc1nc(-c2nc(C(=O)NCCCN[C@@H](C)c3ccccc3)cs2)cs1)C(C)O)C(O[C@@H]1O[C@@H](CO)[C@@H](O)[C@H](O)[C@@H]1O[C@H]1O[C@H](CO)[C@@H](O)[C@H](OC(N)=O)[C@@H]1O)c1cnc[nH]1 (some centres not stated) |  | -17.4% | 
Cn1ncc(Cl)c1-c1cc(C(=O)N[C@H](CN)Cc2cccc(F)c2)sc1Cl | 18.4 µM (active) |  | 
O=C(NC[C@H]1CN(c2ccc(N3CCOCC3=O)cc2)C(=O)O1)c1ccc(Cl)s1 |  |  | inactive
COc1ccc2cc(-c3cc(-c4cc(Cl)cc(Cl)c4)nn3C(C)c3ccc(C(=O)NCCC(=O)O)cc3)ccc2c1 (configuration not stated) |  | -11.7% | 
CN(C)CC1CCn2c(c(C3=C(c4cn(C)c5ccccc45)C(=O)NC3=O)c3ccccc32)C1 (configuration not stated) | 16.4 µM (active) |  | 
COc1cc(O)cc(OC2OC(CO)C(O)C(O)C2O)c1 (configuration not stated) |  |  | inactive
COc1cc2[nH]c(C)c(CCN3CCN(c4ccccc4)CC3)c2cc1OC |  | -29.3% | 
COc1cc(C(C)=O)c(OC)c2c1OC(C)(C)C=C2 |  | 8.19% | 
COC(=O)c1sccc1S(=O)(=O)Nc1ccc(Nc2ccccc2)cc1OC |  | -24.5% | 
O=C(Nc1ccc(-c2ccnc(Nc3ccc(N4CCOCC4)cc3)n2)cc1)C1CCCN1 (configuration not stated) | 14.6 µM (active) |  | 
C[C@@H]1O[C@@H](O[C@H]2[C@@H](OC(=O)[C@]34CCC(C)(C)CC3C3=CCC5[C@@]6(C)C[C@H](O)[C@H](O[C@@H]7O[C@H](CO)[C@@H](O)[C@H](O)[C@H]7O[C@@H]7OC[C@@H](O)[C@H](O)[C@H]7O)[C@@](C)(C(=O)O)C6CC[C@@]5(C)[C@]3(C)CC4)OC[C@H](O)[C@@H]2O)[C@H](O)[C@H](O)[C@H]1O[C@@H]1OC[C@@H](O)[C@H](O)[C@H]1O (some centres not stated) |  |  | inactive [at 9.29 µM]
Cc1cnn(-c2ccccc2)c1NC(=O)COCc1ccccc1 |  | -13.2% | 
CCCC(Nc1nc(-c2ccc(NC(=O)NCC)c(OC)c2)ncc1C)c1cccnc1 (configuration not stated) | 1.16 µM (active) |  | 
COc1cc(-c2nc(N[C@H](CO)Cc3ccccc3)ccc2C(=O)NCCOc2ccccc2)cc(OC)c1OC |  | -0.52% | 
CC(=O)Nc1cccc(-c2csc(Nc3cc(C)ccn3)n2)c1 |  | -27.1% | 
CCC(C)C(=O)O[C@H]1[C@H](O)[C@@]2(COC(C)=O)C(CC1(C)C)C1=CCC3[C@@]4(C)CC[C@H](O[C@@H]5O[C@H](C(=O)O)[C@@H](O)[C@H](O)[C@H]5O)[C@@](C)(CO)C4CC[C@@]3(C)[C@]1(C)C[C@@H]2O (some centres not stated) |  | -11.3% [at 9.29 µM] | 
O=c1cc(N2CCN(c3cccc(C(F)(F)F)c3)CC2)[nH]c(=O)n1C1CCCCC1 |  | -21.8% | 
CCC(=O)OCC(=O)[C@@]1(OC(=O)CC)[C@@H](C)C[C@H]2[C@@H]3CCC4=CC(=O)C=C[C@]4(C)[C@@]3(Cl)[C@@H](O)C[C@@]21C |  | -15.9% | 
CCC(C)C1NC(=O)C(Cc2ccccc2)NC(=O)C(CCCCCC(=O)C(O)CO)NC(=O)C2CCCCN2C1=O (configuration not stated) |  |  | inactive [at 17.3 µM]
C[C@@H]1O[C@@H](O[C@H]2CC[C@@]3(C)C(CC[C@]4(C)C3CC=C3[C@@H]5CC(C)(C)CC[C@]5(C(=O)O[C@@H]5O[C@H](CO)[C@@H](O)[C@H](O)[C@H]5O)CC[C@]34C)[C@]2(C)CO)[C@H](O)[C@H](O[C@@H]2O[C@H](CO)[C@@H](O)[C@H](O)[C@H]2O)[C@H]1O (some centres not stated) |  | 3.4% [at 9.29 µM] | 
